Assay results published in the supplement of paper PMC9262897, “Low-cost anti-mycobacterial drug discovery using engineered E. coli” (Nature Communications, 2022).
Structures can show the parent of a compound that is named as a salt. ± gives the standard deviation of the averaged measurements.

These compounds were tested on E. coli TESEC Mtb Alr (assay: growth (OD600 after 10 h); higher = more growth (less inhibition)). Conditions: arabinose 10000000 nM; compound 0.1 mM; raw OD600 reference: median of DMSO wells […], cell-free background 0.052.
Description: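 TESEC Mtb Alr E. coli (ΔaraC ΔtolC ΔentC Δalr ΔdadX, arabinose-inducible Mtb Alr) or the Alr+ wild-type control strain, grown in defined M9-fructose medium without D-alanine in 96-well plates with Prestwick library compounds at 0.1 mM and 1% DMSO. Low Alr induction is 0.1 µM arabinose and high induction is 10 mM arabinose.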

SMILES	growth
CC(C)c1ccc2oc3nc(N)c(C(=O)O)cc3c(=O)c2c1 [Amlexanox]	0.279 ± 0.018
CCC1=C(C)CN(C(=O)NCCc2ccc(S(=O)(=O)NC(=O)N[C@H]3CC[C@H](C)CC3)cc2)C1=O [Glimepiride]	0.193 ± 0.014
CCOc1ccc2ccccc2c1C(=O)N[C@@H]1C(=O)N2[C@@H]1SC(C)(C)[C@@H]2C(=O)O [Nafcillin sodium salt monohydrate]	0.343 ± 0.016
S=c1[nH]cnc2nc[nH]c12 [Mercaptopurine]	0.113 ± 0.01
O=C(O)c1cccnc1 [Niacin]	0.431 ± 0.014
CC(=O)OCC(=O)[C@@]1(O)CC[C@H]2[C@@H]3CCC4=CC(=O)C=C[C@]4(C)[C@@]3(F)[C@@H](O)C[C@@]21C [Isoflupredone acetate]	0.286 ± 0.01
CCc1oc2ccccc2c1C(=O)c1cc(Br)c(O)c(Br)c1 [Benzbromarone]	0.0513 ± 0.0023
NS(=O)(=O)c1cc(Cl)c(Cl)c(S(N)(=O)=O)c1 [Dichlorphenamide]	0.399 ± 0.032
O=C(O)[C@H]1/C(=C/CO)O[C@@H]2CC(=O)N21 [Clavulanate potassium salt]	0.101 ± 0.017
COc1ccccc1OCCNCC(O)COc1cccc2[nH]c3ccccc3c12 (stereo not drawn) [Carvedilol]	0.0825 ± 0.025
CC(=O)N[C@@H](CS)C(=O)O [Acetylcysteine]	0.344 ± 0.0049
CO[C@@]1(NC(=O)C2SC(=C(C(N)=O)C(=O)O)S2)C(=O)N2C(C(=O)O)=C(CSc3nnnn3C)CS[C@@H]21 (stereo partly drawn) [Cefotetan]	0.0531 ± 0.0051
CC(=O)O[C@H]1C(=O)[C@@]2(C)[C@H]([C@H](OC(=O)c3ccccc3)[C@]3(O)C[C@H](OC(=O)[C@H](O)[C@@H](NC(=O)c4ccccc4)c4ccccc4)C(C)=C1C3(C)C)[C@]1(OC(C)=O)CO[C@@H]1C[C@@H]2O [Paclitaxel]	0.336 ± 0.033
